From PubChem BioAssay AID463173 (ICCB-Longwood Screening Facility, Harvard Medical School, 2010)
The whole screen tested about 52,000 compounds, of which about 4,300 (8.3%) were called active. What follows is part of a selection rich in actives, with near analogues and random picks from the rest. Unmarked numbers belong to inactive results. Cut-off read from the data, not from the text of the source: active = survival mostly below about 52% (no sharp cut-off); inactive = mostly above about 56%.

test system: DeltatarO mutant; experiment: growth inhibition of S. aureus wild type versus tarO mutant, primary screen, teichoic acid synthesis inhibitors, RN4220, OD600 (AID 463173); settings: OD600, 18 h, stronger effect = lower value, screened at 18.75 µg/mL (by protocol)

| Structure (SMILES) | survival |
| --- | --- |
| O=C(COc1ccccc1)OCc1cc(=O)n2nc(-c3cccs3)sc2n1 | 88% |
| Cc1ccc(NC(=O)c2sc3nc(-c4cc5ccccc5oc4=O)[nH]c(=O)c3c2C)c(C)c1 | 39% (active) |
| COc1ccccc1N1CCN(C(=O)COc2ccccc2C#N)CC1 | 81% |
| COc1cc(C(CC(=O)Nc2ccc(Br)cn2)N2Cc3ccccc3C2=O)cc(OC)c1OC (stereo not given) | 78% |
| CN(Cc1ccccc1)C(=O)c1cc(-c2cccc(Cl)c2)on1 | -15% (active) |
| COc1ccc(NC(=O)CCS(=O)(=O)c2ccc3nc(C)sc3c2)cc1Cl | 44% |
| Cc1cn2c(=O)cc(COC(=O)c3cccc(NC(=O)c4ccccc4Cl)c3)nc2s1 | 102% |
| Cc1ccc(C)c(NC(=O)CSc2nc3ccccc3nc2N2CCOCC2)c1 | 85% |
| Cc1ccc(NC(=O)Cn2nnc3sc4c(c3c2=O)CCCC4)c(C)c1 | 86% |
| CCCN(CCC)S(=O)(=O)c1ccc(C)cc1 | 97% |
| Cc1ccc(C)c(NC(=O)c2ccc3c(c2)CCCN3S(C)(=O)=O)c1 | 81% |
| Cc1ccc(C2=NC(c3ccccc3)=Nc3ccc(Cl)cc3N2)cc1 | 89% |
| COc1ccc(C)cc1NC(=O)CC1NCCNC1=O (stereo not given) | 76% (active) |
| CCOc1ccc(-n2cc(-c3ccccc3)c3c(N4CCC(C)CC4)ncnc32)cc1 | 90% |
| COc1cc(NC(=O)c2ncn(-c3ccccc3)n2)cc(OC)c1 | 63% |
| COc1ccc(NC(=O)CN(C)S(=O)(=O)c2cnc[nH]2)cc1 | 95% |
| CCOc1ccc(NC(=O)CCc2c(C)nc3c4c(C)cc(C)nc4nn3c2C)cc1 | 125% |
| CCOC(=O)c1ccc(NC(=O)c2c(NCc3ccc(OC)c(OC)c3OC)sc3c2CCC(C)C3)cc1 (stereo not given) | 123% |
| Cc1ccccc1Nc1nn2c(=O)c3ccc(C(=O)NCc4cccs4)cc3nc2s1 | 72% |
| CCc1ccc(CNC(=O)CCn2nc(C)c3c(C)n(-c4ccccc4)nc3c2=O)cc1 | 55% |
| CCCOc1ccc(Nc2nc(SC)ncc2C(=O)OCC)cc1 | 65% |
| Cc1ccc(S(=O)(=O)Nc2ccc3c(c2)CCCN3C(=O)c2cccs2)cc1C | 70% |
| O=C(CN1C(=O)C2CCCCN2c2ccc(C(=O)N3CCCC3)cc21)NCc1ccccc1F (stereo not given) | 99% |

| Structure (SMILES) | survival |
| --- | --- |
| Cc1ccc(C(C)C)c(OCCCn2c(=O)oc3ccccc32)c1 | -3% (active) |
| O=C(Nc1ccc2nc(SCCOc3ccccc3Cl)sc2c1)c1ccco1 | 14% (active) |
| CC(C)(C)c1ccc(C(=O)Nc2nc3nc(-c4ccccc4)cc(=O)n3[nH]2)cc1 | 94% |
| O=C(NCCO)C(=O)Nc1c2c(nn1-c1ccc(F)cc1)CSC2 | 82% |
| COc1ccc(-c2nc3cc(NC(=O)COc4ccccc4C)ccc3o2)cc1 | 60% |
| CC(=O)c1cccc(Nc2nc(-c3ccccc3Cl)nc3ccccc23)c1 | 38% (active) |
| Cc1nccn1S(=O)(=O)c1ccc(Cl)cc1Cl | 67% |
| CC(C)(C)C1CCc2c(sc(NC(=O)c3ccc(Cl)cc3)c2C(=O)NCc2ccco2)C1 (stereo not given) | 86% |
| Cc1ccc(-n2nc(CO)c(C(=O)NCc3cccs3)n2)cc1C | 39% (active) |
| CSc1ccc(CCNC(=O)c2cnn(-c3ccccc3)c2-n2cccc2)cc1 | 46% (active) |
| COc1ccc(Br)cc1C(=O)Nc1ccc(-c2nc3cc(Cl)ccc3o2)cc1 | 43% (active) |
| CCOC(=O)c1c(-c2ccccc2)oc2cc(Br)c(OCc3ccccc3)cc12 | 36% (active) |
| CCc1ccc(CNc2ncc(-c3cccc(OC)c3)n2C)cc1 | 8% (active) |
| COc1ccc(CCNC(=O)CCc2c(C)nc3cc(-c4ccc(Cl)cc4)nn3c2C)c(OC)c1 | 108% |
| COc1ccc(C(=O)N2CCC(C(=O)Nc3ccc(Cl)cc3)CC2)cc1 | 127% |
| Cc1cccc(N2CCN(C(=O)C3CCN(c4ncnc5c4nc4n5CCCCC4)CC3)CC2C)c1 (stereo not given) | 6% (active) |
| CC(C)(CC(=O)NCc1ccc(Cl)cc1Cl)CC1=NS(=O)(=O)c2ccccc2N1 | 75% |
| COc1ccc(-n2c3c(cc(-c4nc(-c5ccc(C)cc5)cs4)c2=O)C(=O)CC(C)(C)C3)cc1 | 54% |
| CCOc1ccccc1NC(=O)c1cc2cc3cc(C)ccc3nc2s1 | 91% |
| O=C(CSc1nnc(-c2ccccc2)c(-c2ccccc2)n1)NC1CCCC1 | 77% |
| CCc1ccc(-c2nn(CC(=O)Nc3ccccc3C)c3c2cnc2ccc(C)cc23)cc1 | 70% |
| Cc1ccc2nc(-c3ccc(NC(=O)COc4ccc(Br)cc4Br)cc3)sc2c1 | 104% |
| Cc1cc(N2CCN(C)CC2)nc2ccc(NC(=O)Nc3cccc(Cl)c3)cc12 | 70% |

| Structure (SMILES) | survival |
| --- | --- |
| COc1cc2c(=O)c(C(=O)c3ccc(C)c(C)c3)cn(Cc3ccccc3)c2cc1OC | 79% |
| COCCN1C(=O)c2oc3cc(C)cc(C)c3c(=O)c2C1c1cccc(O)c1 (stereo not given) | 71% |
| COc1cc(-c2nc3sccn3c2Nc2cccc(C)c2)ccc1O | 54% |
| CCN1CCN(c2csc3ccc(C)cc3c2=O)CC1 | 74% |
| O=C(Cn1nc(-c2ccccc2)c2cnc3ccccc3c21)Nc1ccccc1 | 76% |
| Cc1ccc(-c2nc3c(c(SCC(=O)N(C)c4ccccc4)n2)Cc2c(CO)cnc(C)c2O3)cc1 | 64% |
| CCOc1ccccc1NC(=O)NCCn1c(=O)oc2ccc(C)cc21 | 71% |
| Cc1cc(=O)n(Cc2ccc(Cl)cc2)c2c1c(C)nn2-c1ccccc1 | 126% |
| CCOC(=O)C1=C(CN(CC)Cc2ccccc2)NC(=O)NC1c1ccc(OC)cc1 (stereo not given) | 65% |
| CCCCNc1nc2c(c(=O)n(Cc3ccc(Cl)c(Cl)c3)c(=O)n2C)n1C | -10% (active) |
| Cc1ccccc1NC(=O)c1c(NC(=O)C(F)(F)F)sc2c1CCCCC2 | -3% (active) |
| COc1ccccc1Cc1nc2ccccc2nc1SCC(=O)N(C)c1ccc(F)cc1 | 83% |
| COc1ccc(CNC(=O)c2ccc3c(c2)N(Cc2cc(C)ccc2C)C(=O)CS3)cc1 | 59% |
| CCOc1ccc(NC(=O)CCc2c(C)nc3cc(-c4ccc(Cl)cc4)nn3c2C)cc1 | 35% (active) |
| CCc1cccc(C)c1NC(=O)CSc1nc(C)cc(C)c1C(=O)Nc1ccccc1 | 44% |
| Cc1c(C(=O)NCc2cccc(F)c2)oc2c1-c1[nH]ncc1CC2 | 71% |
| Cc1ccc(C(=O)OCc2cc(=O)n3nc(-c4cccs4)sc3n2)cc1 | 95% |
| CCOc1ccc2c(c1)c(=O)c(C(=O)c1ccc3c(c1)OCO3)cn2Cc1ccc(F)cc1 | 98% |
| Cc1cc(Cl)ccc1NC(=O)C1CCN(c2nnc(-n3c(C)ccc3C)s2)CC1 | 88% |
| Cc1cccc(N2CCN(C(=O)Cn3cnc4sc(C)c(S(=O)(=O)N5CCN(c6ncccn6)CC5)c4c3=O)CC2C)c1 (stereo not given) | 67% (active) |
| Cc1ccccc1OCC(=O)Nc1ccc2nc(SCc3ccccc3)sc2c1 | 88% |
| CCCOc1ccc(CNC(=O)C(NS(=O)(=O)c2cccs2)C(C)C)cc1 (stereo not given) | 77% |
| CC(C)c1nnc(NC(=O)c2nc(SCc3ccc(F)cc3)ncc2Cl)s1 | 24% (active) |

| Structure (SMILES) | survival |
| --- | --- |
| COC(=O)c1ccccc1NC(=O)c1ccc2c(c1)CCN2S(C)(=O)=O | 94% |
| Cc1ccc(-n2nc(C)c3c(C(F)(F)F)cc(-c4cccnc4)nc32)cc1Cl | 53% |
| CCCNC(=O)c1ccc2c(c1)nc1n2CCCCC1 | 94% |
| CCc1ccccc1Nc1sc(C(=O)c2cccc(OC)c2)c(N)c1S(=O)(=O)c1ccccc1 | 72% |
| CCc1ccc(NC(=O)c2ccc3oc(=O)n(Cc4ccccc4)c3c2)cc1 | 6% (active) |
| CCOC(=O)c1cc(S(=O)(=O)N2CCN(c3ccc(C(C)=O)cc3)CC2)[nH]n1 | 126% |
| O=C(Nc1cccnc1)c1cc(-c2ccc(Cl)cc2)on1 | 61% |
| COc1cc(NC(=O)CSc2nc(-c3cccs3)cc(C(F)(F)F)n2)cc(OC)c1OC | 49% |
| Cc1cccc(CSc2nc3c(c(=O)[nH]2)C(c2cccc(O)c2)CC(=O)N3)c1 (stereo not given) | 110% |
| CCC1Oc2ccccc2N(CC(=O)NCCc2ccc(OC)c(OC)c2)C1=O (stereo not given) | 115% |
| CCOc1ccc(CNS(=O)(=O)c2ccc3c(c2)CCCN3C(C)=O)cc1 | 93% |
| O=C(c1ccc(CSc2nc3ccncc3n2Cc2ccccc2)cc1)N1CCCCCC1 | 70% |
| COc1ccc(-n2c(SCC(=O)NCc3ccccc3)nc3c([nH]c4ccccc43)c2=O)cc1 | 93% |
| CNC(=O)C1CCN(C(=O)N2CC(C)Oc3ccc(Cl)cc32)CC1 (stereo not given) | 59% |
| C=C(C)Cn1c(SCC(=O)Nc2ccccc2C)nc2sc3c(c2c1=O)CCCC3 | 126% |
| CC(=O)c1ccc(NC(=O)CSc2nc(=O)n(Cc3ccccn3)c3c2CCC3)cc1 | 67% |
| CN(C(=O)c1cc2c(=O)oc3ccccc3c2s1)c1ccc(F)cc1 | 60% |
| Cn1c(=O)c2c(nc(N3CCOCC3)n2Cc2ccccc2F)n(C)c1=O | 71% |
| COc1ccc(CCCc2n[nH]c(=S)o2)c(C)c1 | 94% |
| COC(=O)c1ccccc1NC(=O)Cn1c(=O)cc(-c2ccccc2)c2c(C)nn(C)c21 | 89% |
| Cc1cccc(Cn2cccc2CNS(=O)(=O)c2ccccc2F)c1 | -2% (active) |
